About 83,000 compounds went through this panel and 20% of them were active in at least one assay; those are over-represented in the sample as a whole.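 The test compound was applied at a single concentration to cells in 96-well plates for 48 hours, and percent growth was recorded.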 Calls of active or inactive are those of the source.
Tested on: NCI-H460 lung
Assay: NCI-60 one-dose screen, 48 h (100 = growth as untreated, 0 = no growth, -100 = all killed)
Settings: 10 µM unless noted
Procedure: Growth inhibition of the NCI-H460 human Non-Small Cell Lung tumor cell line is measured as a screen for anti-cancer activity. Cells are grown in 96 well plates and exposed to the test compound for 48 hours. Compounds are tested at a single concentration, which is 10^-5 M for most compounds. The reported endpoint is percent growth (GI% or GIPRCNT), where numbers from 0 - 100% represent growth inhibition, and numbers from -100% - 0 represent cell death. For example, a value of 40 represents 60% growth inhibition. A value of 0 means no net growth occurred over the course of the experiment. A value of -40 indicates 40% of cells at the beginning of the experiment died by the end of the experiment. A value of -100 means all cells are dead at the end of the experiment.
NCI-60 Human Tumor Cell Lines Screen was performed using the standard one-dose NCI protocol, which is described in more detail at https://dtp.cancer.gov/discovery_development/nci-60/default.htm.
Compounds with GIPRCNT values below 10 were considered active. Activity score was based on GIPRCNT using the following formula: […]
Score is 0 for GIPRCNT values of 100 or above, 50 for GIPRCNT values of 0, and 100 for GIPRCNT values of -100.

Compound	growth
CCOC(=O)C1=C(C)n2nc(CC#N)c(C#N)c2NC1c1ccc(CC)cc1 (stereo not given)	104% (inactive)
NCCN1CCNCC1	108% (inactive)
COc1ccc2oc(=O)cc(-c3c(C#N)c(N)n4nc(N)c(C#N)c4c3C#N)c2c1	101% (inactive)
COc1cc(-c2csc(NC(=O)Nc3ccc(C(F)(F)F)cc3)n2)cc(OC)c1OC	4.98% (active)
CCCCC(=O)Nc1c(C(=O)Nc2ccccc2)sc2nc3c(cc12)C(OC(=O)CCCC)CCC3 (stereo not given)	85.9% (inactive)
C[C@@H]1C(=O)[C@@H]2C[C@@H](O)[C@@H](O)C[C@]2(C)[C@H]2CC[C@@]3(C)C(=C12)CC[C@@H]3[C@@](C)(O)[C@H](O)CCC(C)(C)O	105% (inactive)
O=C(CN1N=C(c2ccc(F)cc2)CCC1=O)Nc1nccs1	97.7% (inactive)
CC(=O)c1ccc(NC(=O)CSc2nnc(-c3cc(-c4ccc(C)cc4)nc4ccccc34)o2)cc1	10.5% (inactive)
CCCCOc1nc2ccc(C)cc2cc1/C=C/C(=O)/C=C/c1ccc2c(c1)OCO2	103% (inactive)
NS(=O)(=O)c1ccc(-n2nc(-c3ccccc3)ccc2=O)cc1	104% (inactive)
CC(=O)c1c(OCC#N)ccc2c(C)cc(=O)oc12	103% (inactive)
O=S(=O)(O)c1ccc(N=NSc2ccc3ccccc3c2)cc1	98.1% (inactive)
CC1(c2ccccc2Cl)NC(=O)NC1=O (stereo not given)	106% (inactive)
O=C1NC(c2ccc(F)cc2)N=C2C(c3ccccc3)=NOC12 (stereo not given)	112% (inactive)
CCCCCCCCCCCCCC1=NCC[N+]1(CCO)Cc1ccccc1 (stereo not given)	-81.3% (active)
COC(=O)/C=C1\SC(=Nc2cccc(Cl)c2)N(CCc2c[nH]c3ccccc23)C1=O	51.3% (inactive)
O=C1C(Cl)=C(Nc2ccc3c(c2NC2=C(Cl)C(=O)c4ccccc4C2=O)C(=O)c2ccccc2C3=O)C(=O)c2ccccc21	10.4% (inactive)
Cn1nc(C(F)(F)F)c(-c2cc(C(F)(F)F)cc(C(F)(F)F)c2)c1-c1ccc(OCc2ccc(Cl)cc2)cc1O	-10.4% (active)
Cc1cc(O)cc(O)c1N=NC1=NCCS1	115% (inactive)
COc1cc(N=Nc2cc(S(=O)(=O)O)cc3cc(S(=O)(=O)O)cc(O)c23)c(C)cc1N=Nc1c(S(=O)(=O)O)cc2cc(Nc3ccccc3)ccc2c1O	106% (inactive)

Compound	growth
CCC[S@](=O)c1ccc2nc(NC(=O)OC)[nH]c2c1	99.8% (inactive)
O=C(O)c1cc(N=Nc2ccc(-c3ccc(N=Nc4c(S(=O)(=O)O)cc5ccc(Nc6ccccc6)cc5c4O)cc3)cc2)ccc1O	113% (inactive)
CCOC(=O)C1CCN(S(=O)(=O)/N=C2/NC(=O)NC2=C(Cl)Cl)CC1	7.43% (active)
C=C(C)[C@@H]1CC[C@]2(C(=O)NCCCO)CC[C@]3(C)[C@H](CC[C@@H]4[C@@]5(C)CCCNC(C)(C)[C@@H]5CC[C@]43C)[C@@H]12	68.9% (inactive)
COc1ccc2nc(-c3ccc(Cl)cc3)cc(-c3nnc(SC/C(=N/O)c4ccccc4)o3)c2c1	29.6% (inactive)
N#CC(C#N)=C1NC(c2ccccc2)=C(c2ccccc2)C(c2ccccc2Cl)=C1C#N	111% (inactive)
COc1ccc(C2C(c3ccccc3)C(=O)N2c2cc(OC)c(OC)c(OC)c2)cc1I (stereo not given)	4.29% (active)
COC(=O)/C=C1\SC(=Nc2ccc(C(F)(F)F)cc2)N(CCc2c[nH]c3ccccc23)C1=O	-47.4% (active)
C=C(C)[C@@H]1CC[C@]2(C(=O)N3CCN(C)CC3)CC[C@]3(C)[C@H](CC[C@@H]4[C@@]5(C)C/C(=C/c6ccco6)C(=O)C(C)(C)[C@@H]5CC[C@]43C)[C@@H]12	64.9% (inactive)
O=C(/C(=C/c1ccc([N+](=O)[O-])cc1)SCc1ccc(F)cc1)c1ccc(Cl)cc1	82.4% (inactive)
Nc1cc(N)c(S(=O)(=O)O)cc1N=Nc1cc([N+](=O)[O-])ccc1O	104% (inactive)
c1cc(CNC23CC4CC(CC(C4)C2)C3)cc(C[N+](Cc2cccc(CNC34CC5CC(CC(C5)C3)C4)c2)(Cc2cccc(CNC34CC5CC(CC(C5)C3)C4)c2)Cc2cccc(CNC34CC5CC(CC(C5)C3)C4)c2)c1 (stereo not given)	3.83% [42 µM] (active)
CCOC(=O)c1c(C)nc2c(c1N)/C(=C/c1ccccn1)C(=O)N2Cc1ccccc1	4.8% (active)
CN(C)CCCn1c2c(c3cc(-c4ccco4)ccc3c1=O)C(=O)c1ccccc1-2	46.3% (inactive)
Cc1ccc2nc3nc4ccc[nH]c4cc3c2c1	53.8% (inactive)
CCOCc1cc(C(C)(C)C)ccc1O	103% (inactive)
COc1ccc2c(c1)Oc1nc(N)c(C#N)c(N)c1C2Sc1ccc(O)cc1 (stereo not given)	104% (inactive)
CN1CCN(C(=O)[C@@]2(C)CC[C@]3(C)CC[C@]4(C)C(=CC[C@@H]5[C@@]6(C)CC[C@H](OC(=O)c7cccnc7)C(C)(C)[C@@H]6CC[C@]54C)[C@@H]3C2)CC1	11.7% (inactive)
COC(=O)c1ccc2c(c1)n(Cc1ccc3ccccc3c1)c[n+]2Cc1ccc2ccccc2c1	28.6% (inactive)
CC1CCCN(CCCCCOc2ccc3oc4ccc(Cl)cc4c(=O)c3c2)C1 (stereo not given)	54.5% (inactive)

— PubChem BioAssay (NCI)
